# Measured values reported in PubChem BioAssay (NCI).
# This is part of a sample that, as a whole, favours compounds with a hit. Of some 83,000 tested, about 20% had one in any assay.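 Treatment: one concentration, 48 hours, 96-well format. Scoring: percent growth, with anything below 10 considered active.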 A number with no mark means an inactive call. Calls of active or inactive are those of the source.
# Legend:
# Assay in all cases: NCI-60 one-dose screen, 48 h (100 = growth as untreated, 0 = no growth, -100 = all killed)
# Details in all cases: 10 µM unless noted
# SR leukemia = test system: SR leukemia
# RPMI-8226 leukemia = test system: RPMI-8226 leukemia
# OVCAR-8 ovarian = test system: OVCAR-8 ovarian
# OVCAR-5 ovarian = test system: OVCAR-5 ovarian
# OVCAR-4 ovarian = test system: OVCAR-4 ovarian
# SK-OV-3 ovarian = test system: SK-OV-3 ovarian
# OVCAR-3 ovarian = test system: OVCAR-3 ovarian
# HS 578T breast = test system: HS 578T breast
# NCI/ADR-RES ovarian = test system: NCI/ADR-RES ovarian
# T-47D breast = test system: T-47D breast
# BT-549 breast = test system: BT-549 breast
# MDA-MB-435 melanoma = test system: MDA-MB-435 melanoma
# SW-620 colon = test system: SW-620 colon
# MCF7 breast = test system: MCF7 breast
# HCT-116 colon = test system: HCT-116 colon
# HCC-2998 colon = test system: HCC-2998 colon
# IGROV1 ovarian = test system: IGROV1 ovarian
# KM12 colon = test system: KM12 colon
Structure (SMILES),growth (SR leukemia),growth (RPMI-8226 leukemia),growth (OVCAR-8 ovarian),growth (OVCAR-5 ovarian),growth (OVCAR-4 ovarian),growth (SK-OV-3 ovarian),growth (OVCAR-3 ovarian),growth (HS 578T breast),growth (NCI/ADR-RES ovarian),growth (T-47D breast),growth (BT-549 breast),growth (MDA-MB-435 melanoma),growth (SW-620 colon),growth (MCF7 breast),growth (HCT-116 colon),growth (HCC-2998 colon),growth (IGROV1 ovarian),growth (KM12 colon)
COc1ccc(CCN2C(=O)CCC3=C2CCCC3=O)cc1OC,101%,98.1%,102%,104%,102%,100%,120%,94.6%,98.2%,104%,104%,103%,107%,92.6%,100%,103%,–,–
CCCc1n(Cc2ccc3ccccc3c2)cc[n+]1Cc1ccc2ccccc2c1,-38.1% (active),-22.2% (active),-10.6% (active),9.11% (active),9.35% (active),6.89% (active),-55.6% (active),–,89.2%,-3.21% (active),–,-50.8% (active),8.13% (active),-16.7% (active),1.39% (active),-22.9% (active),-54.2% (active),-63.7% (active)
O=CN1N=C(c2ccc(Cl)cc2)CC1c1cccc(Nc2ccnc3cc(Cl)ccc23)c1 (centres undefined),1.88% (active),13.4%,12.6%,34.6%,29.2%,19.2%,16.3%,–,2.47% (active),11.8%,7.26% (active),4.68% (active),27%,11.3%,7.72% (active),40.9%,34.4%,19.8%
O=C(N/N=C/c1cccc([N+](=O)[O-])c1)c1ccc(Br)o1,134%,85.9%,39.4%,107%,105%,97.7%,111%,158%,101%,83.4%,103%,106%,116%,78.1%,100%,87.2%,–,109%
O=C(CSc1nnc(-c2cc(-c3ccccc3)nc3ccccc23)o1)c1ccc(Br)cc1,83.7%,109%,100%,104%,106%,112%,108%,–,107%,102%,96.9%,104%,107%,111%,101%,113%,102%,107%
O=c1[nH]c(SCc2ccccc2)nc2nc(Nc3ccc(NC(=S)Nc4ccccc4)cc3)nc(-c3ccc(O)cc3O)c12,54.8%,96.5%,108%,87.5%,100%,91.4%,81.1%,107%,99.3%,73.1%,91.7%,104%,96.8%,99.2%,102%,98.6%,–,89.4%
CCC(C)C1NC(=O)C(CCNCS(=O)(=O)O)NC(=O)C(NC(=O)C(CCNCS(=O)(=O)O)NC(=O)C(NC(=O)C(CCNCS(=O)(=O)O)NC(=O)CCCCC(C)C)C(C)O)CCNC(=O)C(C(C)O)NC(=O)C(CCNCS(=O)(=O)O)NC(=O)C(CCNCS(=O)(=O)O)NC(=O)C(C(C)CC)NC1=O (centres undefined),16.4%,22.6%,78.7%,73.1%,58.1%,40.3%,–,–,107%,49.2%,–,-56.2% (active),34.8%,18.7%,31.7%,65.1%,56.8%,–
O=C(NC1CCS(=O)(=O)C1)c1ccc(C(=O)c2ccccc2)cc1 (centres undefined),133%,72.8%,70%,102%,98.1%,113%,121%,34.5%,117%,107%,121%,101%,95.8%,105%,104%,103%,–,125%
O=C(CNC(=O)c1cccc2ccccc12)Nc1ccccc1Oc1cccc(O)c1,18.7% [5 µM],25.9% [5 µM],15.3% [5 µM],39.9% [5 µM],59.1% [5 µM],7.7% [5 µM] (active),-10.8% [5 µM] (active),–,13% [5 µM],42.3% [5 µM],18.7% [5 µM],-48% [5 µM] (active),20.3% [5 µM],20.5% [5 µM],8.18% [5 µM] (active),58.3% [5 µM],42.9% [5 µM],22.8% [5 µM]
C=CCNC(=O)/C(=C/c1cccc([N+](=O)[O-])c1)NC(=O)c1ccccc1,207%,108%,98.7%,101%,99.3%,99.9%,108%,108%,106%,98.2%,88.1%,101%,103%,101%,98.2%,78.2%,–,109%
Nc1nc(NC2CC2)c2ncn(C3C=CC(CO)C3)c2n1 (centres undefined),80.8%,111%,93.9%,103%,106%,117%,110%,104%,104%,110%,115%,105%,106%,107%,109%,103%,–,99.7%
O=C(COc1ccc(/C=C2\Oc3ccc4ccccc4c3C2=O)cc1)c1ccc([N+](=O)[O-])cc1,29%,61.9%,91.1%,103%,102%,103%,158%,105%,101%,73.1%,9.91% (active),104%,98.5%,15.6%,74.1%,95.5%,–,93.5%
COc1cc(/C=N/NC(=O)c2ccc(C(F)(F)F)nc2Nc2cc(Cl)ccc2C)cc(OC)c1OC,91.8%,64.7%,99.8%,103%,104%,106%,123%,104%,98.3%,84.7%,99.6%,97.7%,97%,104%,99%,104%,–,108%
COC(=O)c1cc2oc(/C=N\NC(=O)c3cc4oc(C)c(C)c4[nH]3)cc2[nH]1,51.4%,35.1%,108%,111%,118%,100%,128%,108%,102%,90.2%,91.3%,96.6%,108%,86.8%,101%,101%,–,108%
O=c1[nH]cc(Nc2cc(Cl)c3nonc3c2[N+](=O)[O-])c(=O)[nH]1,100%,96.2%,98.4%,98.1%,121%,104%,123%,47.8%,96%,101%,114%,-41.2% (active),89.8%,109%,99.1%,90.6%,–,109%
O=C(COc1cccc(/C=C2\Cc3ccccc3C2=O)c1)c1ccc(Cl)cc1,111%,90.2%,90.4%,103%,90.1%,130%,120%,102%,93.5%,80%,99.4%,114%,97.2%,78%,100%,102%,–,105%
O=C(CNC(=O)c1cccc2ccccc12)Nc1ccccc1Cc1ccccc1,18.8% [5 µM],39.1% [5 µM],37.6% [5 µM],66.4% [5 µM],81.2% [5 µM],45% [5 µM],15.5% [5 µM],–,17% [5 µM],37.7% [5 µM],40.3% [5 µM],-8.01% [5 µM] (active),25.5% [5 µM],23.5% [5 µM],14.6% [5 µM],87.1% [5 µM],53% [5 µM],36% [5 µM]
